40 molecules from PubChem BioAssay (NCATS) can be followed below.

Molecules are shown by their SMILES. Results filed as inconclusive are left out. A call without a number means that no potency is given here. Calls of active or inactive are those of the source. Calls come from the whole dose curve; as a rule, active = well fitted cell-killing curve with a large enough effect; inconclusive = small, poorly fitted or top-dose-only effect; inactive = no such curve, though single readings can be large or run the other way.
Potency is the fitted concentration of half-maximal effect.

The experiment in a line: qHTS of pediatric cancer cell lines to identify multiple opportunities for drug repurposing: Primary screen for Rh30 cells (AID 1347107). Note: nearly all actives have a fitted effect of over 75% in size. Conditions: Rh30 rhabdomyosarcoma viability, CellTiter-Glo luminescence, 48 h; series mostly up to 46 µM; activity change, negative = cytotoxic: at the top concentration. From the text:
Drug repurposing or repositioning has been offered as a strategy for drug development in oncology programs. This approach has special potential for childhood cancers and other rare or orphan diseases, where the expected return on new drug development has been a disincentive to pharmaceuticals.
In this project we exploit the poly-pharmacology of drugs to discover new indications via phenotypic screening of a panel of 19 well-characterized cell lines derived from solid tumors seen in children and adolescents. The goal is to identify approved drugs with previously unrecognized anticancer properties that has the potential to reveal new mechanisms and biological processes involved in carcinogenesis or drug resistance. We employed a titration-based paradigm (quantitative high-throughput screening or qHTS), where all compounds were tested at multiple concentrations for their effect on cell viability. Concentration-response curves (CRCs) were derived directly from the primary screen, and both potency and efficacy values were used to identify compounds with robust bioactivity profiles. We screened the NIH Chemical Genomics Center (NCGC) Pharmaceutical Collection (NPC) and Mechanism Interrogation Plate (MIPE) small molecule collections of approved and investigational compounds against these cell lines; and measured metabolically active cells after 48 hours of compound treatment as a proxy for cell viability.
Assay Submitter: Nathalia J. Martinez, National Center for Advancing Translational Sciences, National Institutes of Health, Rockville, MD, USA; email: natalia.martinez@nih.gov
[1] Shen, M et al. Quantitative high-throughput phenotypic screening of pediatric cancer cell lines identifies multiple opportunities for drug repurposing. Oncotarget 2017 Dec 19;9(4):4758-4772. PMID 29435139.
The cells were obtained from University of North Carolina (UNC), Pediatric Preclinical Testing Program (PPT), and Coriell Institute (CI).
qHTS cell viability assay:
Cells were assayed in growth media at a density of 500-1,000 cells/well. Five microliters of cells were dispensed into 1,536-well, white, solid-bottom, TC-treated plates (Greiner Bio One) using a multidrop dispenser and incubated at 37 degrees C, 5% CO2, under a humidified atmosphere for 5 hours. Twenty-three nanoliters of compounds and controls (neutral control DMSO or positive control bortezomib at final concentration of 2.3 µM) were subsequently transferred by Kalypsys pintool. For primary screens, the MIPE collection was tested at 11-point dilutions (final concentrations range from 0.78 nM to 46 µM) and the NPC collection at 8-point dilutions (final concentrations range from 0.59 nM to 46 µM). Compounds tested in follow-up screens were assayed at 11-point dilutions. Cells were incubated for 48 hours, followed by addition of 3 µL of CellTiter-Glo (Promega). After a 15 min incubation at room temperature, samples were analyzed for luminescence intensity using a ViewLux High-throughput CCD imager equipped with clear filters.
For orientation: Quantitative high-throughput screening tests each substance at several concentrations.
As to `CCc1nc(N)nc(N)c1-c1ccc(Cl)cc1`, the Potency result is “inactive”.
On to `CN(c1nccc(=O)[nH]1)C1CCN(c2nc3ccccc3n2Cc2ccc(F)cc2)CC1`, for which the Potency entry was “inactive”.
`COc1cc(OC)c(C(=O)CCCN2CCCC2)c(OC)c1`: the “activity change, negative = cytotoxic” value was 21.1% (inactive).
On to `Nc1cccc2c1CN(C1CCC(=O)NC1=O)C2=O` (stereo not given), for which the Potency result is “inactive”.
For `N=C(N)c1ccc2cc(OC(=O)c3ccc(N=C(N)N)cc3)ccc2c1`, the Potency result is “inactive”.
Regarding `CC[C@]1(O)C[C@H]2CN(CCc3c([nH]c4ccccc34)[C@@](C(=O)OC)(c3cc4c(cc3OC)N(C=O)[C@H]3[C@@](O)(C(=O)OC)[C@H](OC(C)=O)[C@]5(CC)C=CCN6CC[C@]43[C@@H]65)C2)C1`, the Potency result was “inactive”.
As to `Cc1nc2n(c(=O)c1CCN1CCC(c3noc4cc(F)ccc34)CC1)CCCC2`, the Potency result was “inactive”.
In the case of `Clc1ccc(C(Cn2ccnc2)OCc2ccc(Sc3ccccc3)cc2)c(Cl)c1` (stereo not given), the Potency entry is “inactive”.
For `Cc1ccc(S(=O)(=O)NC(=O)NN2CC3CCCC3C2)cc1` (stereo not given), the Potency entry was “inactive”.
Consider `C[C@@H](N)C1CCC(C(=O)Nc2ccncc2)CC1` (stereo not given in full), for which the “activity change, negative = cytotoxic” value was 12.8% (inactive).
Take `Cc1ncc([N+](=O)[O-])n1CC(C)O` (stereo not given): the Potency entry is “inactive”.
Consider `NC(=O)Cc1cccc(C(=O)c2ccccc2)c1N`, for which the Potency entry was “inactive”.
`O=C(O)c1cccnc1Nc1cccc(C(F)(F)F)c1`: the Potency result was “inactive”.
Consider `C[C@]12CCC(=O)C=C1CC[C@@H]1[C@H]2[C@@H](O)C[C@@]2(C)[C@H]1CC[C@]2(O)C(=O)CO`, for which the “activity change, negative = cytotoxic” value is 22% (inactive).
On the same count and under the same terms, with `O=C(CS(=O)Cc1ccco1)NCC=CCOc1cc(CN2CCCCC2)ccn1` (stereo not given) the figure was 14.6% (inactive).
With `Oc1ccc(OCc2ccccc2)cc1`, the “activity change, negative = cytotoxic” value is 15.8% (inactive).
`CCOC(=O)C1=C(O)C(=O)N(Cc2ccccc2)C1`: the “activity change, negative = cytotoxic” value was 10.5% (inactive).
Turning to `CCN(CCO)CCCC(C)Nc1ccnc2cc(Cl)ccc12` (stereo not given), the Potency result is “inactive”.
`CCOC(=O)c1c(C)n(C)c2ccc(O)cc12`: the Potency result is “inactive”.
As to `Cc1ccc(C)c(OCCCC(C)(C)C(=O)O)c1`, the “activity change, negative = cytotoxic” value was 24% (inactive).
As to `O=Nc1c(-c2c(O)[nH]c3cc(Br)ccc23)[nH]c2ccccc12`, the Potency was 18.7 µM (active).
For `CC1Cc2ccccc2N1NC(=O)c1ccc(Cl)c(S(N)(=O)=O)c1` (stereo not given), the Potency result is “inactive”.
`CN1CCC(=C2c3ccccc3CCc3sccc32)CC1`: the Potency result was “inactive”.
Regarding `CN(C)CCCC1(c2ccc(F)cc2)OCc2cc(C#N)ccc21` (stereo not given), the “activity change, negative = cytotoxic” value is -2.93% (inactive).
For `C=C(c1ccc(C(=O)O)cc1)c1cc2c(cc1C)C(C)(C)CCC2(C)C`, the Potency result was “inactive”.
For `C[C@@H](c1ncncc1F)[C@](O)(Cn1cncn1)c1ccc(F)cc1F`, the “activity change, negative = cytotoxic” value was 4.1% (inactive).
`O=c1c(O)c(-c2cc(O)c(O)c(O)c2)oc2cc(O)cc(O)c12`: the “activity change, negative = cytotoxic” value is -0.553% (inactive).
On to `CC(=O)Nc1ccc(O)cc1`, for which the Potency entry is “inactive”.
For the molecule `Cc1nc(-c2ccc(OCC(C)C)c(C#N)c2)sc1C(=O)O`, the Potency result was “inactive”.
Turning to `COc1ccc2cc([C@H](C)C(=O)O)ccc2c1`, the Potency result was “inactive”.
With `Clc1ccc2c(N3CCN(CCCN4CCN(c5ccnc6cc(Cl)ccc56)CC4)CC3)ccnc2c1`, the “activity change, negative = cytotoxic” value is 24% [at 16.1 µM] (inactive).
For `COc1cc2c(N3CCN(C(=O)Nc4ccc(OC(C)C)cc4)CC3)ncnc2cc1OCCCN1CCCCC1`, the Potency entry was “inactive”.
On to `N=C(N=C(N)N)N1CCOCC1`, for which the Potency result was “inactive”.
Take `CC(C)c1ccc2oc3nc(N)c(C(=O)O)cc3c(=O)c2c1`: the Potency entry was “inactive”.
Consider `O=C1c2c(O)cc(O)cc2OC(c2ccc(O)c(O)c2)C1O` (stereo not given), for which the “activity change, negative = cytotoxic” value is 16.9% (inactive).
Turning to `CN1C(C(=O)Nc2ccccn2)=C(O)c2sccc2S1(=O)=O`, the Potency entry was “inactive”.
Turning to `CCOc1cc(CC(=O)N[C@@H](CC(C)C)c2ccccc2N2CCCCC2)ccc1C(=O)O`, the “activity change, negative = cytotoxic” value is 30% (inactive).
For the molecule `O=C(CCc1ccc(O)cc1)c1c(O)cc(O)cc1O`, the “activity change, negative = cytotoxic” value was 3.77% (inactive).
Consider `CC1(C)C(=O)N(CCN2CCC(C(=O)c3ccc(F)cc3)CC2)c2ccccc21`, for which the “activity change, negative = cytotoxic” value is 19.2% (inactive).
`Clc1ccc(C(Cn2ccnc2)OCc2c(Cl)cccc2Cl)c(Cl)c1` (stereo not given): the Potency result is “inactive”.
